PubChem BioAssay (NCI)
About 83,000 compounds went through this panel and 20% of them were active in at least one assay; those are over-represented in the sample as a whole.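 Single-dose data. Exposure time 48 hours. Values below 10 considered active.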 Calls of active or inactive are those of the source.

Assays:
Experiment in all cases: NCI-60 one-dose screen, 48 h (100 = growth as untreated, 0 = no growth, -100 = all killed)
[1] = system: EKVX NSCLC; details: 10 µM unless noted
[2] = system: SN12C renal; details: 10 µM unless noted
[3] = system: UO-31 renal; details: 10 µM unless noted
[4] = system: TK-10 renal; details: 10 µM unless noted
[5] = system: ACHN renal; details: 10 µM unless noted
[6] = system: CAKI-1 renal; details: 10 µM
[7] = system: A498 renal; details: 10 µM unless noted
[8] = system: CCRF-CEM leukemia; details: 10 µM unless noted
[9] = system: RPMI-8226 leukemia; details: 10 µM unless noted
[10] = system: OVCAR-8 ovarian; details: 10 µM unless noted
[11] = system: OVCAR-5 ovarian; details: 10 µM unless noted
[12] = system: OVCAR-4 ovarian; details: 10 µM unless noted
[13] = system: SK-OV-3 ovarian; details: 10 µM unless noted
[14] = system: IGROV1 ovarian; details: 10 µM unless noted
[15] = system: HS 578T breast; details: 10 µM unless noted
[16] = system: NCI/ADR-RES ovarian; details: 10 µM unless noted
[17] = system: SR leukemia; details: 10 µM unless noted
[18] = system: MOLT-4 leukemia; details: 10 µM unless noted

Measured: growth

O=c1cc(-c2ccccc2)nc2sc(-c3c[nH]c4ccc(Br)cc34)nn12
inactive: [1] 91.2% | [2] 94.9% | [3] 79.6% | [4] 110% | [5] 96.3% | [6] 91.4% | [7] 85.5% | [8] 123% | [9] 112% | [10] 106% | [11] 100% | [12] 105% | [13] 110% | [14] 98.9% | [15] 113% | [16] 101%

COc1ccc([C@H]2[C@H](O)C(=O)N2c2cc(OC)c(OC)c(OC)c2)cc1Cl
inactive: [1] 50.1% | [2] 22.2% | [3] 32.8% | [4] 85.4% | [5] 26.6% | [6] 30.6% | [8] 16.4% | [9] 19% | [11] 30.3% | [12] 74.4% | [13] 27.3% | [14] 22.8% | [15] 13.6%
active: [7] -17% | [10] -12.7% | [16] -10.6%

Cc1ccccc1/C=C/c1nn2c(-c3ccoc3C)nnc2s1
inactive: [1] 100% | [2] 101% | [3] 85.4% | [4] 95.5% | [5] 102% | [6] 89.8% | [7] 89.5% | [8] 108% | [9] 91.4% | [10] 97.1% | [11] 100% | [12] 99.6% | [13] 118% | [14] 107% | [15] 111% | [16] 93.7%

C/C(=C(/c1ccc(O)cc1)c1ccc(OCCN2CCCCCC2)cc1)c1ccccc1
active: [17] -24% | [9] 2.14%
inactive: [1] 59% | [2] 57.2% | [3] 29.4% | [4] 92.6% | [5] 58.7% | [6] 39.2% | [7] 74.6% | [8] 60% | [10] 69.2% | [11] 63.3% | [12] 68.4% | [14] 61.9% | [15] 44.3% | [16] 65.6%

CS(=O)(=O)c1nccc(-c2c(-c3ccc(F)c(OCCc4ccccc4)c3)nc3sccn23)n1
inactive: [1] 59.5% | [2] 83.7% | [3] 85.5% | [4] 100% | [5] 90% | [6] 84% | [7] 90.4% | [8] 84.2% | [9] 54.7% | [10] 87.5% | [11] 100% | [12] 98.4% | [13] 121% | [14] 59.3% | [15] 113% | [16] 95.9%

CCOC(=O)CC(=O)CSC1=NC2C(NN1)N(C)C(=O)N2C (stereo not drawn)
inactive: [1] 56.2% | [2] 91.6% | [3] 57.2% | [4] 104% | [5] 82.6% | [6] 88.5% | [7] 118% | [8] 38.8% | [9] 56% | [10] 66.8% | [11] 88.6% | [12] 88.9% | [13] 114% | [14] 91.2% | [15] 94.4% | [16] 80.1%

COc1cc2c3c(n(CCCN4CCCC4)c(=O)c2cc1OC)-c1cc2c(cc1C3=O)OCO2
inactive: [2] 11.8% | [3] 40.4% | [5] 55.6% | [6] 55.3% | [7] 80.2% | [13] 53.7% | [15] 88.6%
active: [1] -55.3% | [4] -86% | [8] -11.9% | [9] -41.2% | [10] -65.3% | [11] -73.1% | [12] -59.2% | [14] -70.9% | [16] -39.6%

O=c1cc(-c2ccccc2)nc2sc(-c3c[nH]c4ccc(F)cc34)nn12
active: [12] -14.1% | [15] -4.32%
inactive: [1] 52% | [2] 56.6% | [3] 20.3% | [4] 50.9% | [5] 30% | [6] 60.5% | [7] 88.8% | [8] 88.4% | [9] 71.9% | [10] 62% | [11] 77.2% | [13] 56.6% | [14] 85.4% | [16] 60.6%

C/C(=C(/c1ccc(O)cc1)c1ccc(OCCN(C)C)cc1)c1ccc(Cl)cc1
active: [17] -3.2% | [9] -8.72%
inactive: [1] 61.4% | [2] 59.1% | [3] 50.6% | [4] 85% | [5] 32.8% | [6] 36.2% | [7] 70.2% | [8] 53% | [18] 11.9% | [10] 62.1% | [11] 66.6% | [12] 66.9% | [13] 83% | [14] 58.1% | [15] 46.8% | [16] 61.8%

COc1cnc2c(c1)C(=O)c1c-2n(CCCNCC2CC2)c(=O)c2cc(F)ccc12
inactive: [1] 13.3% | [14] 10.3% | [15] 26.1%
active: [2] 0.563% | [3] -81.7% | [4] -32.9% | [5] -62% | [6] -27.2% | [7] -31% | [8] -2.04% | [9] -38.5% | [10] -61.6% | [11] -6.47% | [12] -4.75% | [13] -38% | [16] 5.01%

COc1ccc(/C(C)=C(\c2ccc(Cl)cc2)c2ccc(OCCN)cc2)cc1
inactive: [1] 87.2% | [2] 78.3% | [3] 60.8% | [4] 119% | [5] 84.9% | [6] 67.3% | [7] 90.1% | [8] 66.1% | [9] 67.1% | [10] 88.7% | [11] 83.8% | [12] 90.3% | [13] 131% | [14] 77.8% | [15] 89% | [16] 89.1%

CC(=O)c1sc(Nc2cccc(Nc3nc(C)c(C)s3)c2)nc1C
inactive: [1] 68.8% | [2] 55% | [3] 32.2% | [4] 53.6% | [5] 36.5% | [6] 28.1% | [7] 27.7% | [8] 61.2% | [18] 38.3% | [17] 38.5% | [9] 67.9% | [10] 43.4% | [11] 83.5% | [12] 51.5% | [14] 26.4% | [15] 52.7% | [16] 55.6%

Cn1cc(-c2nn3cc(-c4cccnc4)nc3s2)c2cc(F)ccc21
inactive: [1] 80.9% | [2] 85.2% | [3] 70.5% | [4] 129% | [5] 83.8% | [6] 78.1% | [7] 103% | [8] 89.2% | [9] 93.9% | [10] 81.8% | [11] 91.5% | [12] 104% | [13] 77.4% | [14] 74.5% | [15] 84.6% | [16] 75.7%

c1cncc(-c2cn3nc(-c4c[nH]c5ccccc45)sc3n2)c1
inactive: [1] 72.5% | [2] 61.5% | [3] 44.6% | [4] 94.4% | [5] 72.3% | [6] 51.7% | [7] 47.9% | [8] 54.1% | [9] 63.1% | [10] 52.2% | [11] 43.4% | [12] 83.3% | [13] 86.2% | [14] 59.8% | [15] 57.8% | [16] 18.3%

CCN1CCN(Cc2ccc(C(=O)Nc3nc4ccc(Oc5ccnc(C(=O)NC)c5)cc4s3)cc2C(F)(F)F)CC1
inactive: [1] 52.4% | [2] 77.4% | [3] 33.2% | [4] 91.6% | [5] 57.4% | [6] 47.2% | [7] 74.1% | [8] 60.6% | [9] 26.4% | [10] 60.8% | [11] 76.7% | [12] 61% | [13] 83.7% | [14] 70.3% | [15] 51.9% | [16] 67%

CNC(=O)c1cc(Oc2ccc3nc(NC(=O)c4ccc(CN5CCCN(C)CC5)c(C(F)(F)F)c4)sc3c2)ccn1
inactive: [1] 40.1% | [2] 54.9% | [4] 47.9% | [6] 14.6% | [7] 66.2% | [10] 32.4% | [11] 53.6% | [12] 52.3% | [13] 80.3% | [14] 60.6% | [16] 60.6%
active: [3] 4.18% | [5] 4.16% | [8] 8.38% | [18] -35.2% | [17] -59.8% | [9] -31.1% | [15] -1.04%

CS(=O)c1nccc(-c2c(-c3ccc(F)c(OCc4ccccc4)c3)nc3sccn23)n1 (stereo not drawn)
active: [17] -1.23%
inactive: [1] 83% | [2] 97.4% | [3] 94.9% | [4] 106% | [5] 82.6% | [6] 89.3% | [7] 94.2% | [8] 76.4% | [18] 32.2% | [9] 60.6% | [10] 96.1% | [11] 104% | [12] 102% | [13] 114% | [15] 101%

COc1ccc2c(C3=C(c4cn(C)c5ccccc45)C(=O)NC3=O)coc2c1
active: [15] 9.64%
inactive: [1] 50.7% | [2] 32.3% | [3] 37.8% | [4] 79.4% | [5] 37.4% | [6] 42% | [7] 34.9% | [8] 18.8% | [9] 11.6% | [10] 41% | [11] 43% | [12] 79% | [13] 47.6% | [14] 47.2% | [16] 25.1%
